Measurements reported in PubChem BioAssay AID1021 (Emory University Molecular Libraries Screening Center, 2008).
In all, about 220,000 compounds went through this assay and about 2,100 (0.95%) were called active. The sample holds actives, similar compounds and a random draw of the others, so the mix is not that of the screen. Values without a mark were called inactive.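 Rule for the calls: active = compounds that cut the binding signal by more than half at the single screening dose; inactive = the rest.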

What follows are molecules tested against Induced myeloid leukemia cell differentiation protein Mcl-1 (Homo sapiens) (UniProt Q07820) (assay: Mcl-1/Bid binding inhibitors, primary screen, biochemical, TR-FRET, 1536-well (AID 1021;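 note: His-tagged Mcl-1 with europium anti-His antibody binding Bid BH3 peptide; 0% = Mcl-1 plus peptide wells and 100% = peptide-only wells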)). Conditions: TR-FRET Mcl-1/Bid-Dy647 peptide binding, at 21.7 µM, stronger effect = higher value.
Sequence of Induced myeloid leukemia cell differentiation protein Mcl-1 (Homo sapiens) (Q07820 whole entry, looked up): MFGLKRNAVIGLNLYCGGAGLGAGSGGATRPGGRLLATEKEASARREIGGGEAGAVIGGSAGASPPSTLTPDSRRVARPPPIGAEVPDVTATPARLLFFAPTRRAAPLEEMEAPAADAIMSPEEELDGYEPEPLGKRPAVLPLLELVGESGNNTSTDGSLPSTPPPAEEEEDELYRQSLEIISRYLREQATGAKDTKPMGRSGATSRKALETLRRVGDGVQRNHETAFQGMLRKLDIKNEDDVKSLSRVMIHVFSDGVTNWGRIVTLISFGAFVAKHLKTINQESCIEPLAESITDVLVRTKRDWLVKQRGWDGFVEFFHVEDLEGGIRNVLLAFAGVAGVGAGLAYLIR

SMILES | inhibition
CCC(CC)C(=O)N1CC(=O)Nc2ccc(Br)cc2C1c1ccccc1 (stereo unspecified) | -3.97%
Cc1ccc(N2CCN(C3=NC(=O)/C(=C\c4cccs4)S3)CC2)cc1 | 97.7% (active)
COc1ccc2nc(Nc3nc4cc5c(cc4s3)OCCO5)sc2c1 | -62.6%
O=C(N/N=C/c1ccc([N+](=O)[O-])o1)c1cccc(S(=O)(=O)N2CCOCC2)c1 | -61.1%
NCC(=O)c1cccc2ccc[n+]([O-])c12 | -13.8%
O=C(Nc1ccc2c(c1)OCO2)c1ccc(N2C(=O)c3ccccc3C2=O)cc1 | 56.4% (active)
O=C(OCc1nc2ccccc2[nH]1)C1CCCCC1 | -17.4%
Cc1ccccc1CN(c1ccc(C(=O)NCC2CCCO2)cc1)S(C)(=O)=O (stereo unspecified) | -0.03%
O=S(=O)(Nc1n[nH]c(C(F)(F)F)n1)c1ccccc1 | -11.3%
CCOC(=O)c1c(NC(=S)Nc2ccccc2C)sc2c1CCC2 | -25.3%
COc1ccc(-n2c(C)nc3c(cnn3-c3ccccc3)c2=O)cc1 | -3.33%
COc1ccc(N2C(=O)C3CCCN3C2c2cccc(OC)c2)cc1 (stereo unspecified) | -26.8%
Cc1ccc(N2CCN(/N=C/c3cccs3)CC2)cc1 | -7.6%
Cc1cc(C)c(C2C3=C(Nc4c2c(C)nn4-c2ccccn2)c2ccccc2C3=O)c(C)c1 (stereo unspecified) | -27.1%
COc1ccc(-c2csc3ncnc(Oc4ccc5c(C)cc(=O)oc5c4)c23)cc1 | 63.3% (active)
O=C(CSc1nc2ccccc2o1)N/N=C/c1ccccc1C(=O)O | -19.1%
Oc1ccccc1N1CCN(c2ncnc3sc(-c4ccccc4)cc23)CC1 | -18.1%
CCOC(=O)c1cc2c(=O)[nH]c(C(Cl)(Cl)Cl)nc2o1 | 52% (active)
O=C(N/N=C/c1ccc([N+](=O)[O-])o1)c1cn(-c2ccccc2)nc1-c1ccc(F)cc1 | 25.7%
CCOc1ccc(NC(=O)c2cc(C)nc3ccccc23)cc1 | -4.96%
COc1cccc(NC(=O)CN(C)C(C)C(=O)Nc2ccc(C#N)cc2)c1 (stereo unspecified) | -15.1%
COc1cccc(/C=N/Nc2cc(C)nc(-c3ccccc3O)n2)c1O | -54.1%
CN(C)/C(CN1CCCCC1)=C1\N=C(c2ccccc2)OC1=O | 65.5% (active)
O=C(Nc1ccc(Br)cn1)C1CCN(S(=O)(=O)c2cccs2)CC1 | -17.8%

SMILES | inhibition
COc1ccc(CN(C)C(=S)Nc2ccc(Cl)cc2Cl)cc1 | -35.5%
Cc1c(/C=N\NC(=O)c2cc3ccccc3o2)c2ccccc2n1C | -24.8%
Cc1ccc(C(=O)OC2=CC(=O)CC(C)(C)C2)cc1 | 89.4% (active)
COC(=O)[C@H](CC(C)C)NC(=O)N1CCCCC1C (stereo partly specified) | -3.65%
C#CCOCCOCCOCCNc1nc(N2CCN(C(=O)C(Cc3ccc(O)cc3)n3cc(C(N)CC(C)C)nn3)CC2)nc(N2CCN(C(=O)C(Cc3ccc(O)cc3)n3cc(C(N)C(C)CC)nn3)CC2)n1 (stereo unspecified) | -1.6%
CN1C2CCC1/C(=C\c1ccccc1Cl)C(=O)/C2=C\c1ccccc1Cl | 7.72%
Brc1ccc(CSc2ccc(-c3ccco3)nn2)cc1 | -15.8%
COC(=O)c1c(NC(=O)c2c(Cl)cnn2C)sc(C)c1C | -24%
CCOc1cc(C(=S)N2CCOCC2)ccc1O | 74.5% (active)
Cc1ccc(-c2nc(SCC(=O)Nc3ccccc3OC(F)F)c3c(C)c(C(=O)O)sc3n2)cc1 | 79.3% (active)
O=C(O)CC1(CC(=O)Nc2cccc(C(F)(F)F)c2)CCCC1 | -7.96%
O=C(O)c1ccc(/C=N/Nc2nc(N3CCCCC3)nc(N3CCCCC3)n2)cc1 | 5.5%
CN=c1scc(-c2cc(OC)ccc2OC)n1/N=C/c1c(C)[nH]c2ccccc12 | 39.1%
NC1=NC[C@@H](Cc2ccc(O)cc2)N1CC1CCCCC1 | -44.1%
COc1ccc(OC)c(C2N(c3ccccn3)C(=O)C3CCCN32)c1 (stereo unspecified) | 51.8% (active)
O=C(Nc1nnc(SCc2ccccc2)s1)c1ccco1 | -46.6%
COc1ccc(C(=O)NNS(=O)(=O)c2ccc(C)cc2)cc1 | -16.3%
COCCCNc1nc2c(-c3cccc(C(F)(F)F)c3)nnn2c2ccccc12 | -13.1%
CCCCN1CCNC1=S | -29.5%
COc1cc(OC)cc(C(=O)Nc2ccc(S(=O)(=O)Nc3cc(C)on3)cc2)c1 | -2.64%
Cc1cccn2c(CNCC(C)Oc3cccnc3)c(C(=O)N3CCOCC3)nc12 (stereo unspecified) | -13.2%
Oc1ccc(-c2nncn2-c2ccccc2)cc1 | -19.8%
CCO[C@@H]1OC(C(=O)NCc2nc3ccccc3[nH]2)=C[C@H](C2CCCCC2)[C@H]1CCCO | 5.02%
CCc1cc2c(N3CCN(c4nnc(CC)s4)CC3)ncnc2s1 | 56.7% (active)

SMILES | inhibition
COc1ccc(CN2CCCC(CNC(=O)c3ccc(F)cc3)C2)cc1OC (stereo unspecified) | -22.9%
O=[N+]([O-])c1cc(Cl)cc(/C=N/NC(=S)Nc2cc(S(=O)(=O)N3CCOCC3)ccc2Cl)c1O | 91.1% (active)
COc1cc(OC)nc(N/N=C(\c2ccccc2)c2ccncc2)n1 | 1.66%
Cc1cc(NC(=O)c2cccc(N3C(=O)CCC3=O)c2)no1 | -19.2%
COc1ccc(CCNc2cc(C)nc3c(-c4ccc(Cl)cc4)c(C)nn23)cc1OC | 5.91%
CCC(CC)NC(=O)CSc1nnc(-c2c[nH]c3ccccc23)o1 | 1.1%
CC/S(CC1CC1(Cl)Cl)=N\S(=O)(=O)c1ccc(C)cc1 (stereo unspecified) | -4.99%
Cn1nc(C(F)(F)F)c(-c2ccc(F)cc2)c1NC(=O)CSCC(=O)O | -12.6%
CN(NC(=O)C1CC(=O)N(c2ccccc2)C1)C1=NS(=O)(=O)c2ccccc21 (stereo unspecified) | -8.25%
COc1ccc(C(=O)Nc2cccnc2)cc1C(=O)Nc1cccnc1 | 14.7%
CCN1C(=O)/C(=c2\s/c(=C3\Sc4ccccc4N3C)c(=O)n2C)N(C)C1=S | 79.2% (active)
CC(C)c1ccc2c(c1)c(SC(C)(C)C)c(CC(C)(C)C(=O)O)n2Cc1ccc(Cl)cc1 | 83.2% (active)
CCc1ccnc(NS(=O)(=O)c2ccc3c(c2)OCCO3)c1 | -5.34%
O=[N+]([O-])c1ccc(N/N=C/c2ccccc2)cc1 | -8.01%
CN(C)C(=O)c1nc2ccc(Cl)cn2c1CNCc1cccc(OC(F)(F)F)c1 | -1.45%
Cc1cc(NS(=O)(=O)c2ccc(NC(=O)c3cccc(OC(F)F)c3)cc2)nc(C)n1 | -2.38%
OCC1(Cc2ccccc2C(F)(F)F)CCN(Cc2cccc3cnccc23)CC1 | -14.6%
CCNCCC(=O)N1c2ccccc2Sc2ccc(NC(=O)OCC)cc21 | -12.2%
Nc1c(Cl)cc(S(N)(=O)=O)cc1S(N)(=O)=O | -8.81%
Cc1ccc(-c2nn(-c3cccc(F)c3)cc2CNCCc2ccncc2)o1 | -20.2%
Cc1[nH]c2ccccc2c1/C=N\NC(=O)Cn1nnc(-c2ccccc2)n1 | 65.2% (active)
CC(=O)Nc1ccc(N2C(=O)C3C4CC(=O)C(c5ccccc54)C3C2=O)cc1 (stereo unspecified) | -11.5%
CC1(C)OC(=O)N2CCc3ccccc3C21C (stereo unspecified) | 6.73%
CCOC(=O)c1c(NC(=S)NC)sc2c1CCCC2 | -22.5%

SMILES | inhibition
O=C(NC1CCCCC1)N1CCc2[nH]c3ccccc3c2C1 | -16.1%
O=C(O)C(NS(=O)(=O)c1cccc2nsnc12)c1ccccc1 (stereo unspecified) | -3.92%
COc1ccccc1C1C(C#N)=C(N)Oc2c1c(-c1ccccc1)nn2-c1ccccc1 (stereo unspecified) | 97.3% (active)
COC(=O)N/N=C/c1ccc(-c2ccc(Cl)c(Cl)c2)o1 | 15.5%
Nc1nc(SCc2ccccc2Cl)n[nH]1 | -6.93%
CNC(=S)N1CCN(c2ccccn2)CC1 | -63.9%
Cc1nn(-c2ccccc2)c2c1C(c1ccc(F)cc1)C(C#N)=C(N)O2 (stereo unspecified) | -9.94%
CCOC(=O)c1c(NC(=S)NC(=O)c2ccco2)sc2c1CCCC2 | 61.4% (active)
COC(=O)c1cc(=O)n(-c2c(Cl)cc(C(F)(F)F)cc2Cl)[nH]1 | -6.09%
CN(C)c1ccc(/C=C/C(=O)c2ccc(O)cc2)cc1[N+](=O)[O-] | -2.27%
N#Cc1c(NCCO)ccc([N+](=O)[O-])c1NCCO | -25.7%
CN(c1ccccc1)S(=O)(=O)c1ccc(Cl)c(C(=O)OCC(=O)NCc2ccco2)c1 | -33.3%
CCS(=O)(=O)c1ccc2oc(SCC(=O)N3c4ccccc4CC3C)nc2c1 (stereo unspecified) | -1.51%
CCc1cc2c(SCC(=O)Nc3ncc(Cl)c(C)c3Cl)ncnc2s1 | -33.7%
COc1cccc(/C=N\NC(=O)C2=NNC(=O)C2C)c1O (stereo unspecified) | -128%
COc1ccc(N2CCN(C(=O)COc3ccc4c(C)cc(=O)oc4c3)CC2)cc1 | -16.1%
CC1(C)CC(=O)C=C(Nc2ccccc2)C1 | -54%
COc1ccc(C(=O)C2CCCN(Cc3ccc4nonc4c3)C2)c(C)c1 (stereo unspecified) | -14.3%
CCn1c(SCC(=O)NCc2ccco2)nnc1-c1ccc(N)cc1 | 75.2% (active)
O=C(Nc1ccc2c(c1)C(=O)OC2)Nc1cccc2ccccc12 | -19.5%
Cc1ccc(-c2csc3nnc(SCC(=O)NCc4ccco4)n23)cc1 | -17.3%
CC1COc2ccccc2N1C(=O)c1cccnc1Cl (stereo unspecified) | -17.1%
O=S(=O)(c1cccc(-c2nnc(SC(F)F)n2-c2ccccc2)c1)N1CCCCC1 | 91.8% (active)
Cc1nc2nc[nH]n2c(=O)c1C/C=C/c1ccccc1 | -22.4%
